PubChem BioAssay (NCATS)
Inconclusive results are not listed. A call without a number means that no potency is given here. Active and inactive are the calls of the source. Calls follow the shape of the dose curve; as a rule, active = well fitted inhibition curve with a large enough effect; inconclusive = small, poorly fitted or top-dose-only effect; inactive = flat fitted curve, though single readings scatter.

Test system: Zika virus NS2B-NS3 protease
Test: Primary screen GU AMC qHTS for Zika virus inhibitors (AID 1347154); also: nearly all actives have a fitted effect of over 70% in size
Settings: Zika NS2B-NS3 unlinked protease, AMC fluorogenic substrate; series mostly up to 54.1 µM
How it was run: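 Unlinked Zika NS2B hydrophilic domain/NS3 protease domain noncovalent complex (25 nM final) in 10 mM Tris-HCl pH 8.0, 0.01% Tween 20, with AMC peptide substrate. Fluorescence (ex 340, em 450 nm) change over 15 min, room temperature; percent inhibition fitted to 4-parameter Hill equation.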

Row | Compound | Potency
1 | CO[C@H]1C[C@@H]2CC[C@@H](C)[C@@](O)(O2)C(=O)C(=O)N2CCCC[C@@H]2C(=O)O[C@H]([C@H](C)C[C@@H]2CC[C@H](OCCO)[C@H](OC)C2)CC(=O)[C@H](C)C=C(C)[C@@H](O)[C@@H](OC)C(=O)[C@H](C)C[C@H](C)C=CC=CC=C1C | inactive
2 | COc1cc(O)c2c(c1)C(=O)c1cc(C)cc(O)c1C2=O | inactive
3 | CC(=Cc1ccccc1)C=C1SC(=S)N(CC(=O)O)C1=O | inactive
4 | O=c1ccn([C@@H]2O[C@H](CO)[C@H](O)[C@H]2O)c(=O)[nH]1 | inactive
5 | N[C@@]1(C(=O)O)CS(=O)(=O)[C@H]2[C@H](C(=O)O)[C@H]21 | inactive
6 | CC1(C)CCC2=C(O1)c1ccccc1C(=O)C2=O | inactive
7 | CC=CC[C@@H](C)C(=O)[C@H]1C(=O)N[C@@H](C(C)C)C(=O)N(C)CC(=O)N(C)[C@@H](CC(C)C)C(=O)N[C@@H](C(C)C)C(=O)N(C)[C@@H](CC(C)C)C(=O)N[C@@H](C)C(=O)N[C@H](C)C(=O)N(C)[C@@H](CC(C)C)C(=O)N(C)[C@@H](CC(C)C)C(=O)N(C)[C@@H](C(C)C)C(=O)N1C | inactive
8 | C[C@H]1[C@H](NC(=O)C(=NOC(C)(C)C(=O)O)c2csc(N)n2)C(=O)N1S(=O)(=O)O | inactive
9 | CO[C@H]1C[C@@H]2CC[C@@H](C)[C@@](O)(O2)C(=O)C(=O)N2CCCC[C@@H]2C(=O)O[C@H]([C@H](C)C[C@@H]2CC[C@H](OP(C)(C)=O)[C@H](OC)C2)CC(=O)[C@H](C)C=C(C)[C@@H](O)[C@@H](OC)C(=O)[C@H](C)C[C@H](C)C=CC=CC=C1C | inactive
